Experimental data reported in PubChem BioAssay (Tox21).
“And” between values parts separate entries of the source, which are not always exact repeats. Equal entries are not always repeated. The source made the active and inactive calls. Where a call stands in place of a potency, no number is given. Calls follow the shape of the full dose curve.

test: G protein-coupled receptor (GPCR) small molecule agonists, calcium flux assay: HEK293 wild type cell line counter screen (AID 1920065); settings: HEK293 WT calcium flux, fluorescence, agonist mode; series mostly up to 57.6 µM
Source text: U.S. Tox21 Program National Center for Advancing Translational Sciences [NCATS] Division of Preclinical Innovation [DPI] U.S. Environmental Protection Agency [EPA] National Institutes of Environmental Health Sciences [NIEHS] National Toxicology Program [NTP] U.S. Food and Drug Administration [FDA] Assay overview: The increased intracellular calcium release that occurred upon G protein-coupled receptor (GPCR) activation led to the frequent use of calcium flux assays to detect GPCR activation. For the purpose of studying and screening compounds that may activate GPCR, receptor-overexpressing models were typically generated using Hek293 wild-type (WT) cells. In order to eliminate the compounds that may have induced calcium release for non-specific activation, a counter-assay utilizing calcium flux on Hek293 WT cells was performed. The data were formulated in order to serve as a control for any calcium flux detection utilizing Hek293 cells with either GPCR overexpression or gene modification. The procurement of Hek293 WT cells from ATCC. Fluorescence intensity can be utilized to determine the activation of the compound in a calcium flux assay. As a counter control, this cell line was utilized to screen the Tox21 10K compound library.
Assay Protocol Summary: Hek293 cells were dispensed at 1500cells/4uL/well in 1536-well black wall/clear bottom plates using a multidrop dispenser. After the assay plates were incubated at a 37 C/5% CO2 incubator for 18 hours, 4 uL of Calcium Dye Solution was added to each well. The plates were incubated at 37 C for 1 hour. For agonist mode, 23 nL of compounds dissolved in DMSO, positive control (ATP) or DMSO only was transferred to the assay plate by a pin tool station. The fluorescence intensity in the plates was measured using FDSS 7000EX kinetic plate reader with a filter set of Ex/Em=480/540 for 3 min at 1 sec intervals. Each test compound was measured at 15 concentrations and in triplicates.
Potency is read from the fitted curve at half-maximal effect.

Structure (SMILES) | Potency
CC1=C(/C=C/C(C)=C/C=C/C(C)=C/CO)C(C)(C)CCC1 | inactive
OCc1ccc(Cl)cc1Cl | inactive
CC1(C)O[C@@H]2C[C@H]3[C@@H]4C[C@H](F)C5=CC(=O)CC[C@]5(C)[C@H]4[C@@H](O)C[C@]3(C)[C@]2(C(=O)CO)O1 | inactive
CCC(C)(O)CCCC(C)C (stereo not given) | inactive
CC(C)=CCC/C(C)=C/C=O | inactive
CCC(C)OC(=O)c1ccc(O)cc1 (stereo not given) | inactive
O=C1CCCCCN1 | inactive
CCOC(=O)CC(=O)OCC | inactive
Cc1ccc(C)c(O)c1 | inactive
c1ccc2c(c1)c1cccc3ccc4cccc2c4c31 | inactive
CCOc1ccc(NC(C)=O)cc1 | inactive
C=C(C)C(=O)OCCC[Si](OC)(OC)OC | inactive
Nc1ccc(C(=O)O)cc1 | inactive
Cc1ccccc1C(OCCN(C)C)c1ccccc1 (stereo not given) | inactive
COc1cc(NC(=O)CC(C)=O)c(OC)cc1Cl | inactive
Oc1ccc(Cl)cc1Cc1cc(Cl)ccc1O | inactive
CC(=O)CCc1ccccc1 | inactive
C[C@]12C[C@H](O)[C@H]3[C@@H](CCC4=CC(=O)CC[C@@]43C)[C@@H]1CC[C@@H]2C(=O)CO | inactive
CN(C)c1ccc(C(=C2C=CC(=[N+](C)C)C=C2)c2ccccc2)cc1 | inactive
CCCCCC1=CCCC1=O | inactive

Structure (SMILES) | Potency
O=C(O)c1ccccc1Nc1cccc(C(F)(F)F)c1 | inactive
C/C=C/C=C/C(=O)O | inactive
COc1ccc2c(c1)c(CC(=O)O)c(C)n2C(=O)c1ccc(Cl)cc1 | inactive
OC[C@@H](O)[C@H](O)[C@H](O)[C@@H](O)CO | inactive
O=C(O)c1cccc(C(=O)O)c1 | inactive
CC(C)=CCCC(C)CCO (stereo not given) | inactive
CC1=CC2C3CC(C=C3C)C2C1 (stereo not given) | inactive
Brc1ccc(Br)c(Br)c1 | inactive
Nc1c2c(nc3ccccc13)CCCC2 | inactive
OCCOCCN1CCN(C(c2ccccc2)c2ccc(Cl)cc2)CC1 (stereo not given) | inactive
O=C(/C=C/C=C/c1ccc2c(c1)OCO2)N1CCCCC1 | inactive
CN1CCC[C@H]1c1cccnc1 | inactive
OCCOCCOCCO | inactive
Clc1ccc(Cl)c(Cl)c1Cl | inactive
NC(=O)N1c2ccccc2C=Cc2ccccc21 | inactive
Cc1ccc(C)c(C)c1 | inactive
Oc1ccccc1 | inactive
O=C1OC2(c3ccccc31)c1cc(I)c(O)c(I)c1Oc1c2cc(I)c(O)c1I | 39 µM (active) and 22.1 µM (active) and 19 µM (active)
COC1=CC(=O)C[C@@H](C)[C@]12Oc1c(Cl)c(OC)cc(OC)c1C2=O | inactive
O=C(OCc1ccccc1)c1ccccc1 | inactive
